Sampled rows, rich in hits. Any-hit rate of the full collection: about 8.1%.
MCF10A rereplic – inducers of DNA re-replication in MCF 10A breast cells; MCF 10A DNA re-replication, Hoechst nuclear intensity, 48 h; Potency, µM (titrated, usually from 46.1 µM), hits mostly activators; actives 2.9% (n = 350,000); AID 624296; note: nearly all actives have a fitted effect of over 50% in size
KB-3-1 tox – KB-3-1 parental cell cytotoxicity; actives 1.4% (n = 400,000); Potency, µM (highest dose often 46.1 µM), actives largely listed as cytotoxic; KB-3-1 viability, CellTiter-Glo ATP luminescence, 72 h; note: nearly all actives have a fitted effect of over 60% in size
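Screening of KB-3-1 cells (DMEM, 10% FBS, phenol-red free) ran from lowest to highest compound concentration; after 72 h at 37 °C viability was read luminescently and curves fitted.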
ELG1 DNA repair – blocks ELG1-dependent DNA repair in HEK293T cells; AID 504467; actives 2.3% (n = 330,000); Potency, µM (series often up to 46.1 µM), actives largely listed as inhibitors; HEK293T ELG1-luciferase reporter, luminescence, 16 h; DNA damage induced by 5-fluorouridine; note: nearly all actives have a fitted effect of over 55% in size
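Quantitative HTS, concentration-response format. 2,000 cells/well co-treated with 5-fluorouridine and compound, 16 hr in 5% CO2 at 37 °C; ONE-Glo luminescence read after 30 min.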
SW480 rerep – induces DNA re-replication in SW480 colon adenocarcinoma cells | SW480 DNA re-replication, Hoechst DNA content imaging, 48 h | Potency, µM (top dose mostly 46.1 µM), actives largely listed as activators | actives 1.8% (n = 340,000) | AID 624297; note: nearly all actives have a fitted effect of over 55% in size
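Compounds, transferred as 23 nL by pin tool, were incubated with cells for 48 hr; DNA content per nucleus was then quantified by Hoechst staining and fluorescence plate imaging.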
KB-V1 cytotox – KB-V1 MDR subline cytotoxicity. KB-V1 MDR cells viability, CellTiter-Glo, 72 h. Potency, µM (series often up to 46.1 µM), hits mostly cytotoxic. actives 3.4% (n = 400,000). AID 1347076; note: nearly all actives have a fitted effect of over 60% in size
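Potencies derive from concentration-effect curves fitted to normalized luminescence (CellTiter-Glo) of KB-V1 cells treated for 72 h at 37 degrees C in phenol-red-free DMEM containing 10% FBS.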
A number is an active result; [ ] = another dose, or the depositor's remark. Calls come from the whole dose curve; as a rule, active = well fitted curve in the direction sought with a large enough effect; inconclusive = small, poorly fitted or top-dose-only effect, or another doubt; inactive = no such curve, though single readings can be large; an effect the other way counts as inactive or inconclusive.

What do the screens show for `Cc1ccc(OCC(=O)Nc2ccccc2N2CCCC2)c(C)c1`?
MCF10A rereplic: inactive; KB-3-1 tox: inactive; ELG1 DNA repair: inactive; SW480 rerep: inactive; KB-V1 cytotox: inactive

How did CC(C)N=C(N)/N=C(\N)Nc1ccc(Cl)cc1 do in these assays?
MCF10A rereplic: inactive; SW480 rerep: inactive

What do the screens show for `O=S(=O)(c1ccc2c(c1)OCCO2)C1CCC(S(=O)(=O)c2c(F)cccc2F)CC1` (stereo not drawn)?
MCF10A rereplic: inactive; KB-3-1 tox: inactive; ELG1 DNA repair: inactive; SW480 rerep: inactive; KB-V1 cytotox: inactive

What do the screens show for `NC(=O)CSc1nc2scc(-c3ccc(Cl)cc3)c2c(=O)n1Cc1ccccc1`?
MCF10A rereplic: inconclusive; KB-3-1 tox: inactive; ELG1 DNA repair: 16µM; SW480 rerep: inactive; KB-V1 cytotox: inactive

Results for CC(NC(=O)C1CCCN1C(=O)OC(C)(C)C)C(=O)OCc1ccccc1 (stereo not drawn) ?
KB-3-1 tox: inactive; KB-V1 cytotox: inactive

What do the screens show for `CCC1CCCCN1CCCNC(=O)CCC(=O)N1CC(C)Oc2ccccc21` (stereo not drawn)?
MCF10A rereplic: inactive; KB-3-1 tox: inactive; ELG1 DNA repair: inactive; SW480 rerep: inactive; KB-V1 cytotox: inactive

What do the screens show for `COc1ccc(-c2cc(N)n(S(=O)(=O)c3ccc(F)cc3)n2)cc1OC`?
MCF10A rereplic: inactive; KB-3-1 tox: inactive; ELG1 DNA repair: 5.8µM; SW480 rerep: inactive; KB-V1 cytotox: inactive

What do the screens show for `COc1ccc(NC(=O)CN(Cc2ccccc2)Cc2ccccc2)cc1S(N)(=O)=O`?
MCF10A rereplic: inactive; KB-3-1 tox: inactive; ELG1 DNA repair: inactive; SW480 rerep: inactive; KB-V1 cytotox: 21µM

Results for Cc1ccc(C)c(S(=O)(=O)Nc2ccc3cn[nH]c3c2)c1 ?
MCF10A rereplic: inactive; KB-3-1 tox: inactive; ELG1 DNA repair: inactive; SW480 rerep: inactive; KB-V1 cytotox: inactive

Results for CC1(C(=O)NC2CCCCCC2)CCC(=O)N1Cc1ccc2c(c1)OCO2 (stereo not drawn) ?
MCF10A rereplic: inactive; KB-3-1 tox: inactive; ELG1 DNA repair: inactive; SW480 rerep: inactive; KB-V1 cytotox: 20.6µM

How did CC(=O)NC(Cc1ccc(F)cc1)C(=O)NC1CCN(c2ncccc2[N+](=O)[O-])CC1 (stereo not drawn) do in these assays?
MCF10A rereplic: 0.82µM; KB-3-1 tox: inactive; ELG1 DNA repair: inactive; SW480 rerep: inactive; KB-V1 cytotox: inactive

How did Cc1ccc(CNS(=O)(=O)c2ccc(N3CCCCS3(=O)=O)cc2)cc1 do in these assays?
KB-3-1 tox: inconclusive; KB-V1 cytotox: inactive

How did CC(C)CC(=O)N1CCN(c2ccc([N+](=O)[O-])cc2Cl)CC1 do in these assays?
MCF10A rereplic: inactive; KB-3-1 tox: inactive; ELG1 DNA repair: inconclusive; SW480 rerep: inactive; KB-V1 cytotox: inactive

How did COc1ccccc1CNc1ncnc2onc(-c3ccc(Cl)cc3)c12 do in these assays?
KB-3-1 tox: inactive; KB-V1 cytotox: inactive

What do the screens show for `COc1cccc(Cn2c(=S)[nH]c3ccc(N4CCOCC4)cc3c2=O)c1`?
MCF10A rereplic: inconclusive; KB-3-1 tox: inactive; ELG1 DNA repair: inactive; SW480 rerep: inconclusive; KB-V1 cytotox: 3.7µM

What do the screens show for `CC(=O)[C@@H]1[C@@H](C(=O)c2ccccc2)[C@]2(C(=O)Nc3ccccc32)[C@H]2C=Cc3cc(F)ccc3N12`?
MCF10A rereplic: 20.6µM; KB-3-1 tox: inconclusive; ELG1 DNA repair: inactive; SW480 rerep: inconclusive; KB-V1 cytotox: inconclusive

Results for Nc1ccc(S(=O)(=O)NCc2ccccc2)cc1 ?
MCF10A rereplic: inactive; SW480 rerep: inactive

How did COc1ccc(-c2sc(C(=O)c3ccc(Cl)cc3Cl)cc2CC(=O)O)cc1 do in these assays?
MCF10A rereplic: 12µM; KB-3-1 tox: inconclusive; ELG1 DNA repair: inactive; SW480 rerep: inactive; KB-V1 cytotox: inconclusive

Results for COc1ccc(N=c2nc(-c3ccccc3)n(-c3ccc(C)cc3)s2)cc1 ?
KB-3-1 tox: inconclusive; KB-V1 cytotox: inactive

What do the screens show for `O=C(NCCc1ccccc1)c1ccc2c(c1)CCN2S(=O)(=O)c1ccc(Cl)cc1`?
KB-3-1 tox: inactive; KB-V1 cytotox: inactive

What do the screens show for `O=C(CCS(=O)(=O)c1ccc(F)cc1)Nc1ccc(N2CCN(Cc3ccccc3)CC2)cc1`?
MCF10A rereplic: inactive; KB-3-1 tox: inactive; ELG1 DNA repair: inactive; SW480 rerep: inactive; KB-V1 cytotox: 18µM

Results for Cc1cccc(NC(=S)NCC(C)CSc2ccc(Cl)cc2)c1 (stereo not drawn) ?
MCF10A rereplic: 18µM; KB-3-1 tox: inconclusive; ELG1 DNA repair: inconclusive; SW480 rerep: inconclusive; KB-V1 cytotox: inconclusive

What do the screens show for `Cc1ccc(CNS(=O)(=O)c2c(C)[nH]c(C)c2C(=O)N2CCCCC2)cc1`?
MCF10A rereplic: inactive; KB-3-1 tox: inactive; ELG1 DNA repair: inactive; SW480 rerep: inactive; KB-V1 cytotox: inactive

What do the screens show for `CC(=O)N1CCN(c2ccc(NCc3ccccc3)cc2)CC1`?
MCF10A rereplic: inconclusive; KB-3-1 tox: inactive; ELG1 DNA repair: inactive; SW480 rerep: inactive; KB-V1 cytotox: inactive

How did CCOC(=O)C1CCN(S(=O)(=O)c2cccc(-c3cn4cc(C)ccc4n3)c2)CC1 do in these assays?
MCF10A rereplic: inactive; KB-3-1 tox: inactive; ELG1 DNA repair: inconclusive; SW480 rerep: inactive[9.22 µM]; KB-V1 cytotox: inactive

What do the screens show for `CCN(C)C1CN(Cc2cn(CCCC(=O)OC)nn2)S(=O)(=O)C1` (stereo not drawn)?
KB-3-1 tox: inactive; KB-V1 cytotox: inactive

Results for COc1ccccc1C(=O)NCC(=O)N1CC=C(c2ccccc2)CC1 ?
MCF10A rereplic: inactive; KB-3-1 tox: inconclusive; ELG1 DNA repair: inconclusive; SW480 rerep: inactive; KB-V1 cytotox: 16µM

What do the screens show for `CN(Cc1ccccc1)C(=O)c1[nH]cnc1C(=O)Nc1ccc(Br)cc1F`?
KB-3-1 tox: 16.4µM; KB-V1 cytotox: inconclusive

What do the screens show for `C[C@@H]1CN([C@@H](C)CO)C(=O)c2cc(NC(=O)Nc3ccc4c(c3)OCO4)ccc2O[C@H]1CN(C)S(=O)(=O)c1ccc(F)cc1`?
MCF10A rereplic: inactive; KB-3-1 tox: inactive; ELG1 DNA repair: 25.9µM; SW480 rerep: inconclusive; KB-V1 cytotox: inactive

How did Cc1ccccc1C(=O)N1CCN(c2ccc(NC(=O)CSc3ccc(Cl)cc3)cc2)CC1 do in these assays?
MCF10A rereplic: inconclusive; KB-3-1 tox: 18.4µM; ELG1 DNA repair: inconclusive; SW480 rerep: inactive; KB-V1 cytotox: inconclusive

How did COc1ccc2nc(NC(=O)c3cccc(OCc4c(C)noc4C)c3)sc2c1 do in these assays?
MCF10A rereplic: inactive; KB-3-1 tox: 18µM; ELG1 DNA repair: 26µM; SW480 rerep: inconclusive; KB-V1 cytotox: 3.7µM

What do the screens show for `O=C(NNCc1ccc(O)cc1)c1ccccc1Cl`?
MCF10A rereplic: inactive; KB-3-1 tox: inactive; ELG1 DNA repair: inconclusive; SW480 rerep: inactive; KB-V1 cytotox: inactive

Assay outcomes as filed in PubChem BioAssay.
